# PMC5540273 (PLoS ONE, 2017)
# Key:
# Details in all cases: concentration: 1 μM, replicates: in singlicate; n = 1
# PIK3C2G = tested on: PIK3C2G
# PIK3CA = tested on: PIK3CA
# PIK3CB = tested on: PIK3CB
# PIK3CD = tested on: PIK3CD
# PIK3CG = tested on: PIK3CG
# PIK4CB = tested on: T1, PIK4CB
# T1 construct: gene PI4KB
# PIKFYVE = tested on: PIKFYVE
# PIM1 = tested on: PIM1
# PIM2 = tested on: PIM2
# PIM3 = tested on: PIM3
# PIP5K1A = tested on: PIP5K1A
# PIP5K1C = tested on: PIP5K1C
# PIP5K2B = tested on: PIP5K2B
# PIP5K2C = tested on: T2, PIP5K2C
# T2 construct: gene PIP4K2C
# PKAC-alpha = tested on: T3, PKAC-alpha
# T3 construct: gene PRKACA
# PKAC-beta = tested on: T4, PKAC-beta
# T4 construct: gene PRKACB
# PKMYT1 = tested on: PKMYT1
# PKN1 = tested on: PKN1
# PKN2 = tested on: PKN2
# PLK1 = tested on: PLK1
# 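Note: KINOMEscan kinase panel screen.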
Structure (SMILES),%Inh (PIK3C2G),%Inh (PIK3CA),%Inh (PIK3CB),%Inh (PIK3CD),%Inh (PIK3CG),%Inh (PIK4CB),%Inh (PIKFYVE),%Inh (PIM1),%Inh (PIM2),%Inh (PIM3),%Inh (PIP5K1A),%Inh (PIP5K1C),%Inh (PIP5K2B),%Inh (PIP5K2C),%Inh (PKAC-alpha),%Inh (PKAC-beta),%Inh (PKMYT1),%Inh (PKN1),%Inh (PKN2),%Inh (PLK1)
CCNc1nccc(-c2c(-c3ccc(F)cc3)ncn2C2CCN(C)CC2)n1,26%,0%,0%,0%,10%,0%,0%,6%,4%,30%,0%,0%,0%,0%,20%,0%,0%,0%,0%,0%
CN(c1ccc2c(c1)nc(NCc1ccccc1)n2C)c1ccnc(Nc2ccc(CS(C)(=O)=O)cc2)n1.Cl [GW811603],0%,0%,41%,0%,29%,26%,50%,0%,0%,0%,23%,44%,0%,79%,0%,0%,0%,0%,0%,0%
Cn1cc(-c2cnc(N)c3c(-c4ccc5c(c4)CCN5C(=O)Cc4ccccc4)csc23)cn1 [GSK2593074],35%,8%,0%,0%,3%,100%,0%,0%,15%,1%,0%,0%,1%,0%,9%,0%,8%,0%,7%,0%
Cc1ccc(NC(=O)c2cccc(N3CCCCC3)c2)cc1-c1ccc(C(=O)NCC2CC2)cc1 [GSK1917008],45%,1%,0%,25%,0%,11%,0%,15%,0%,0%,0%,25%,8%,0%,0%,14%,0%,17%,0%,0%
CN(c1ccc(NC(=O)Nc2cccc(Cl)c2)cc1)c1ccnc(N)n1.Cl [GW830707],11%,0%,20%,48%,0%,3%,0%,0%,11%,3%,12%,0%,0%,29%,13%,26%,3%,0%,0%,26%
CC(C)(C)c1ccc(C(=O)Nc2cn3cc(-n4ccnc4)ccc3n2)cc1,32%,0%,3%,0%,4%,2%,5%,7%,0%,0%,2%,4%,0%,95.3%,37%,0%,0%,10%,0%,0%
O=C(O)C(F)(F)F.O=c1[nH]ccc2nc(N[C@@H]3CCNC3)nc(Nc3ccc4c(c3)S(=O)(=O)CC4)c12 [GSK2181306],23%,9%,100%,34%,86%,0%,0%,89%,96.6%,99%,57%,84%,84%,76%,24%,43%,16%,0%,71%,31%
COc1cc(Nc2nccc(N3CCC(NS(=O)(=O)c4ccc(NC(C)=O)cc4)CC3)n2)cc(OC)c1OC [GSK1379825],9%,0%,0%,91.6%,99.7%,9%,82%,0%,0%,0%,11%,56%,0%,77%,0%,0%,40%,16%,0%,4%
CC(C)NCC(Cc1ccccc1)NC(=O)c1cc(Br)c(-c2ccnc3[nH]ccc23)s1.Cl.Cl (stereo not drawn) [GSK1383281],0%,0%,0%,0%,0%,0%,0%,11%,0%,0%,14%,49%,17%,37%,99.4%,99%,0%,40%,57%,0%
